# Laboratory results from paper PMC5540273 (PLoS ONE, 2017).
# Assays:
# Details in all cases: concentration: 1 μM, replicates: in singlicate; n = 1
# HASPIN = system: T1, HASPIN
# T1 construct: gene GSG2
# HCK = system: HCK
# HIPK1 = system: HIPK1
# HIPK2 = system: HIPK2
# HIPK3 = system: HIPK3
# HIPK4 = system: HIPK4
# HPK1 = system: HPK1
# HUNK = system: HUNK
# ICK = system: ICK
# IGF1R = system: IGF1R
# 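Also: KINOMEscan kinase panel screen.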
Compound,%Inh (HASPIN) [%],%Inh (HCK) [%],%Inh (HIPK1) [%],%Inh (HIPK2) [%],%Inh (HIPK3) [%],%Inh (HIPK4) [%],%Inh (HPK1) [%],%Inh (HUNK) [%],%Inh (ICK) [%],%Inh (IGF1R) [%]
Cn1cc(-c2ccc3c(c2)CCN3C(=O)Cc2cc(F)cc(C(F)(F)F)c2)c2c(N)ncnc21 [GSK2635225],9,0,16,0,17,13,31,9,0,30
COC(=O)Nc1nc2ccc(Oc3ccc(CC(=O)Nc4cc(C(F)(F)F)ccc4F)cc3)cc2[nH]1 [GW680903],0,0,0,0,0,0,60,15,0,0
CS(=O)(=O)c1cccc(CNc2nc(Nc3ccc4c(c3)CCC(=O)N4)ncc2C(F)(F)F)c1,0,0,31,3,0,22,41,0,0,5
O=C(Nc1c(F)cccc1F)c1cc(C(=O)c2ccccc2F)c[nH]1 [GSK1326180],22,0,0,44,0,0,50,24,0,18
CCNc1nccc(-c2c(-c3ccc(F)cc3)ncn2C2CCN(C)CC2)n1,0,0,39,70,66,0,0,0,0,0
O=C(Nc1n[nH]c2nc(-c3ccccc3O)ccc12)C1CC1 [SB-711880],0,0,27,7,0,0,0,0,26,0
CCn1cnc2c(NCc3ccccc3)ncnc21 [SKF-96418],10,9,27,9,33,33,0,48,0,0
O=C(O)C(F)(F)F.O=c1[nH]ccc2nc(N[C@@H]3CCNC3)nc(Nc3cc(Cl)cc(Cl)c3)c12 [GSK2188764],86,0,27,6,54,0,95.7,0,12,0
COc1cc(Nc2nccc(N3CCC(NS(=O)(=O)c4ccc(NC(C)=O)cc4)CC3)n2)cc(OC)c1OC [GSK1379825],0,0,0,0,15,0,86,0,0,0
Cc1cc(-c2c(-c3ccc(F)cc3)ncn2CCCN2CCOCC2)nc(N)n1 [SB-222517],0,27,44,0,18,0,12,0,0,10
Cn1cc(-c2cnc(N)c3c(-c4ccc5c(c4)CCN5C(=O)Cc4ccccc4)csc23)cn1 [GSK2593074],0,86,21,0,7,0,94,0,100,0
c1ccc(Oc2ccc(Nc3ccnc4cc(-c5ccc(CN6CCCCC6)o5)ccc34)cc2)nc1 [GW567143],6,79,0,0,8,0,20,0,0,15
Cc1ccc(C)c(NC(=O)Nc2ccc(C)c(-c3ccc(C(=O)Nc4ccncc4)cc3)c2)c1 [GSK1398473],0,92.4,0,0,12,0,36,0,8,0
Cl.O=C(Nc1ccc(Oc2ccc3[nH]c(NC(=O)c4ccco4)nc3c2)cc1)Nc1cc(C(F)(F)F)ccc1F [GW683134],0,58,0,0,11,88,40,0,0,17
Cc1cc(-c2ccnc(Nc3cccc(C#N)c3)n2)cc(C)c1O [GSK1440913],60,0,98.3,98.9,98.2,88,65,43,79,0
O=C(Nc1n[nH]c2cc(-c3cccs3)ccc12)C1CC1 [SB-731284],0,0,37,4,63,6,0,0,78,0
CN1CCN(Cc2ccc(NC(=O)Nc3ccc(N(C)c4ccnc(Nc5ccc(CS(C)(=O)=O)cc5)n4)cc3)cc2)CC1.Cl [GW827654],19,47,83,82,91.9,90.9,99.6,0,71,0

Compound,%Inh (HASPIN) [%],%Inh (HCK) [%],%Inh (HIPK1) [%],%Inh (HIPK2) [%],%Inh (HIPK3) [%],%Inh (HIPK4) [%],%Inh (HPK1) [%],%Inh (HUNK) [%],%Inh (ICK) [%],%Inh (IGF1R) [%]
COc1cc(Nc2ccnc3cc(-c4ccncc4)ccc23)cc(OC)c1OC.Cl [GW494610],40,83,0,0,13,0,0,52,0,0
COc1cccc(CC(=O)N2CCc3cc(-c4cn(C)c5ncnc(N)c45)ccc32)c1 [GSK2608899],0,0,0,0,22,56,55,3,6,17
NCCC(NC(=O)c1cc(Br)c(-c2ccnc3[nH]ccc23)s1)c1ccccc1.O=C(O)C(F)(F)F.O=C(O)C(F)(F)F (stereo not drawn) [GSK1307810],97.6,0,53,9,67,93.3,69,0,0,0
CC(C)(C)c1ccc(C(=O)Nc2cn3cc(-n4ccnc4)ccc3n2)cc1,7,18,32,28,12,21,0,0,0,0
COc1ccc(C)c(Nc2ccnc(Nc3ccc(-c4cnc[nH]4)cc3)n2)c1.Cl [GW784041],0,63,48,0,0,30,0,0,0,12
CNc1nccc(-c2ccc3c(N)n[nH]c3c2)n1 [GSK2206003],93,0,34,0,37,42,55,0,0,22
COC(=O)Nc1nc2ccc(Oc3ccc(NC(=O)Nc4cc(C(F)(F)F)ccc4F)cc3)cc2[nH]1.Cl [GW654607],12,51,8,0,10,92,57,8,11,2
CCn1c(-c2nonc2N)nc2c(-c3ccccc3)ncc(OCCCN)c21.O=C(O)C(F)(F)F.O=C(O)C(F)(F)F [GSK260205],9,0,0,0,38,0,0,0,10,0
N#Cc1cnc2cc(-c3cnc(CNCCN4CCOCC4)s3)ccc2c1Nc1ccc(Oc2ccccc2)cc1 [GW664114],0,99,0,0,17,0,89,12,0,17
Cl.N#CCc1ccc(Nc2nccc(Nc3ccc(Oc4ccccc4)cc3)n2)cc1 [GW639905],0,94.7,0,0,14,0,36,0,0,0
Fc1cc(Cl)ccc1Nc1ccnc2cc(-c3ccc(CN4CCOCC4)o3)ccc12 [GW560109],0,96.7,0,0,26,0,27,62,0,12
COc1cc(Nc2nccc(N3CCC(NC(=O)Nc4ccc5c(c4)OCO5)C3)n2)cc(OC)c1OC (stereo not drawn) [GSK1379766],0,0,0,0,16,0,78,0,26,0
O=C1NC(=O)C(c2ccccc2Cl)=C1Nc1cccc(Cl)c1 [SB-342409],0,0,0,0,2,3,49,0,45,20
Nc1ncnc2scc(-c3ccc(NC(=O)Cc4cc(F)ccc4F)cc3)c12.O=C(O)C(F)(F)F [SB-731254-M],0,66,18,23,26,2,44,0,12,0
Nc1ncc(-c2ccc3nccc(-c4ccncc4)c3c2)cc1S(=O)(=O)N1CCCCC1 [GSK1693850],80,0,42,0,20,57,50,82,16,10
COc1ccc(C2=C(Nc3cccc(O)c3)C(=O)NC2=O)cc1 [SB-390766],0,41,0,2,63,93.5,36,0,10,0
